Hit rate of the full screen: of about 5,500 compounds, about 2,000 (36%) were called active. Roughly 18% stayed inconclusive and do not appear here. No stated cut-off is given here; in the data, active means normalized growth mostly below about 0.91 (no sharp cut-off); inconclusive means no clear call, values can overlap the other calls; inactive means mostly above about 0.92. Some of the results follow.
Experiment: chemical genetic growth profiling, strain panel (AID 1159580);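 further: tested at 20 µM; growth read once vehicle control cultures reached saturation at 30 °C; 1 = growth at the plate median or of vehicle wells; lower values mean less growth of the strain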
Details: S. cerevisiae deletion strains, growth OD

Measured: normalized growth

CCNC(=O)[C@H]1O[C@@H](n2cnc3c(N)nc(NCCc4ccc(CCC(=O)O)cc4)nc32)C(O)[C@H]1O (some centres undefined)
inactive: locus YAL040C, strain CLN3, active compounds read low 0.963 | locus YCL061C, strain MRC1 (second series), active compounds read low 0.991 | locus YDR363W, strain ESC2, active compounds read low 0.972 | locus YER002W, strain NOP16, active compounds read low 0.995 | locus YGR078C, strain PAC10, active compounds read low 0.992 | locus YJR075W, strain HOC1, active compounds read low 0.999 | locus YMR307W, strain GAS1, active compounds read low 1 | locus YNL153C, strain GIM3, active compounds read low 1 | locus YNL175C, strain NOP13, active compounds read low 0.98 | locus YNL197C, strain WHI3, active compounds read low 0.981 | locus YNL224C, strain SQS1, active compounds read low 1.03 | locus YOR083W, strain WHI5 (second series), active compounds read low 0.978 | locus YPL055C, strain LGE1, active compounds read low 0.953 | locus YPL241C, strain CIN2, active compounds read low 0.976

Source: PubChem BioAssay AID1159580 (chemical genetic matrix, 2015)
